Screening results from PubChem.
Shiga inhibitor – A qHTS for Small Molecule Inhibitors of Shiga Toxin; 290,000 tested, 9.2% active; AID 2315, 2010; Vero cells, Shiga toxin protein synthesis inhibition reporter; inhibition, % at 38.7 µM; in the data active = inhibition mostly above about 28%, no sharp cut-off; inactive = mostly below about 43%; note: 0% is about no effect
LmPK inhibitor – qHTS Assay for Inhibitors of Leishmania Mexicana Pyruvate Kinase (LmPK). Q27686. purified LmPK, Kinase-Glo ATP luminescence, 1 h. Potency, µM (highest dose often 57.5 µM), for the others: at the highest dose activity change, negative = inhibition, most hits filed as inhibitors. 290,000 tested, 0.37% active. AID 1721, 2009; note: potency is the fitted concentration of half-maximal effect; % is set by controls: 0 for no effect and ±100 for the full control effect
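0.1 nM LmPK, 0.5 mM PEP, 0.1 mM ADP; 50 mM imidazole pH 7.2, 7 mM MgCl2, 50 mM KCl; 1 h RT. Kinase-Glo luminescence readout, normalized to no-enzyme (full inhibition) and uninhibited wells.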
Giardia FBPA inh – qHTS Assay for Inhibitors of Fructose-1,6-bisphosphate Aldolase from Giardia Lamblia; A8B2U2; purified Giardia FBPA; Potency, µM (highest dose often 59.6 µM), without a hit: at the top dose activity, negative = inhibition, most hits filed as inhibitors; 290,000 tested, 0.71% active; note: potency is the fitted concentration of half-maximal effect; % is set by controls: 0 for no effect and ±100 for the full control effect; nearly all actives have a fitted effect of over 55% in size
Target sequence (A8B2U2 whole entry, looked up): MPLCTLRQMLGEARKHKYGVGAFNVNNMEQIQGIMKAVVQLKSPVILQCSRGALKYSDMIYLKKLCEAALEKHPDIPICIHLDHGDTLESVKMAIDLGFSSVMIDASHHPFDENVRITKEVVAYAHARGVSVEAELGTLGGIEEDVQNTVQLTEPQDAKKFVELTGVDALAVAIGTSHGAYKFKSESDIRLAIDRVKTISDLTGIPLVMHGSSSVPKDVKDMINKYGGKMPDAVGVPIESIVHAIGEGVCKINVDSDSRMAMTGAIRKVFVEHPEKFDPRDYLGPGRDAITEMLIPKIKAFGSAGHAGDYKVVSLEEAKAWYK
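Giardia FBPA (40 nM reagent) was preincubated 10 min at RT with compound (up to 57.5 uM final), then substrate plus GAPDH/TPI/NAD/arsenate coupling system with diaphorase/resazurin was added; resorufin fluorescence (525/598 nm) was read after 20 min.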
Cycloheximide cs – Cycloheximide Counterscreen for Small Molecule Inhibitors of Shiga Toxin | cell reporter, cycloheximide protein synthesis inhibition counterscreen | max response, % | 300,000 tested, 12% active; in the data active = max response mostly above about 13%, no sharp cut-off; inactive = mostly below about 14%; note: read at 38.3 µM for the half of the compounds with a filed dose; 0% is about no effect
RE007 growth inh – qHTS Assay for Inhibitors of the HIV-1 protein Vpr; S. pombe RE007 Vpr strain, BacTiter-Glo ATP luminescence, 24 h; Potency, µM (titrated, usually from 92.2 µM), for inactives: at the top dose activity change, negative = less growth, actives largely listed as inhibitors; 360,000 tested, 0.21% active; AID 651644, 2012; active = well fitted falling curve with a large enough effect; inconclusive = small, poorly fitted or top-dose-only effect; inactive = no such curve, though single readings can be large or run the other way; note: potency is the fitted concentration of half-maximal effect; % is set by controls: 0 for no effect and ±100 for the full control effect; nearly all actives have a fitted effect of over 50% in size
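Fission yeast strain RE007, carrying one chromosomally integrated HIV-1 vpr copy, was seeded at OD 0.01 in PMG+AL medium with 23 nL pinned compound. After 24 h at 30 °C and 99% humidity, viability was read by BacTiter-Glo luminescence.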
Tb PYK inh – qHTS of Trypanosoma Brucei Inhibitors; pyruvate kinase (Trypanosoma brucei), Q57TT1; TbPYK enzyme, Kinase-Glo Plus ATP luminescence, 45 min; 410,000 tested, 0.12% active; Potency, µM (titrated, usually from 76.8 µM), for the others: top-dose activity, negative = inhibition, actives largely listed as inhibitors; note: potency is the fitted concentration of half-maximal effect; % is set by controls: 0 for no effect and ±100 for the full control effect; nearly all actives have a fitted effect of over 50% in size
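In this concentration-response screen, enzyme-free wells defined baseline while DMSO plates tracked drift. Each reaction combined TbPYK, substrate, compound and 130 uM ADP for 45 min at room temperature. Kinase-Glo Plus luminescence gave the signal.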
Active calls of the source: *; [ ] = another dose, or the depositor's remark. Shown is part of a subset that was picked to be rich in hits. Unless noted, calls come from the whole dose curve; as a rule, active = well fitted curve in the direction sought with a large enough effect; inconclusive = small, poorly fitted or top-dose-only effect, or another doubt; inactive = no such curve, though single readings can be large; an effect the other way counts as inactive or inconclusive.

Screening Cc1cc(C)nc(SCC(=O)N(C)CC(=O)Nc2c(Cl)cccc2Cl)n1 returned RE007 growth inh -12.1% and Tb PYK inh 0.1%.
COc1ccc([C@@H]2[C@@H](O)[C@H](O)[C@@H](C)N2C)cc1OC was read as Giardia FBPA inh -6.3%.
Screening Cc1ccc(C(=O)Nc2ccc([N+](=O)[O-])cn2)o1 returned Shiga inhibitor 122.1*, LmPK inhibitor -20.3%, Giardia FBPA inh 7.8%, Cycloheximide cs 44.8*, RE007 growth inh inconclusive and Tb PYK inh 0.5%.
`CNC(=O)COC(=O)c1cc2c(s1)CCCC2` gave Shiga inhibitor 46.8, LmPK inhibitor 2.4%, Giardia FBPA inh 4.0%, Cycloheximide cs 23.7*, RE007 growth inh -14.6% and Tb PYK inh -2.5%.
Screening Cc1ccc(CNC(=O)C2CCN(S(=O)(=O)c3cc(-c4noc(C)n4)ccc3C)CC2)cc1 returned Tb PYK inh -2.0%.
O=C(Nc1ccc(C(=O)N2CCN(c3cccc(Cl)c3)CC2)cc1)c1nsc2ccccc12 was read as Tb PYK inh -4.0%.
CCOc1ncccc1C(=O)Nc1ccc2nc(C)sc2c1 was read as Shiga inhibitor 50.3*, LmPK inhibitor -2.7%, Giardia FBPA inh -9.3%, Cycloheximide cs 13.6*, RE007 growth inh -12.1% and Tb PYK inh 0.9%.
Screening O=C(Cn1nnc(-c2ccccc2NC(=O)c2ccccc2)n1)Nc1ccc2c(c1)OCCO2 returned Shiga inhibitor 6.3, LmPK inhibitor 2.0%, Giardia FBPA inh 1.8%, Cycloheximide cs -1.4, RE007 growth inh 0.8% and Tb PYK inh 3.2%.
`Cc1cccc(C(=O)NNC(=O)c2cccc(C)c2)c1` gave Shiga inhibitor 3.0, LmPK inhibitor -0.4%, Giardia FBPA inh 3.5%, Cycloheximide cs 8.3, RE007 growth inh 2.5% and Tb PYK inh -5.7%.
CC(C)(O)C#Cc1ccc(C(=O)NC2CCCCC2)s1 was read as Shiga inhibitor 74.2*, LmPK inhibitor -5.9%, Giardia FBPA inh -0.3%, Cycloheximide cs 26.7*, RE007 growth inh -17.8% and Tb PYK inh 1.4%.
For CCCCCCCC/C=C\CCCCCCCCCCCC(=O)O the results were Shiga inhibitor -7.4, Giardia FBPA inh 10.0% and Cycloheximide cs 3.5.
CN1OC(COC(=O)c2ccccc2)CC1c1ccccc1 (centres undefined) was read as Shiga inhibitor 94.1*, LmPK inhibitor -0.1%, Giardia FBPA inh 6.5%, Cycloheximide cs 40.8*, RE007 growth inh -12.4% and Tb PYK inh -9.7%.
Oc1ccc(O)c(Cc2nc3ccccc3s2)c1 was read as Shiga inhibitor 43.4*, LmPK inhibitor -2.1%, Giardia FBPA inh -2.5%, Cycloheximide cs 32.4*, RE007 growth inh -1.7% and Tb PYK inh -14.5%.
For COc1ccc(C2C=C(c3ccc(Br)cc3)Nc3nnnn32)c(OC)c1 (centres undefined) the results were Shiga inhibitor 66.1*, Cycloheximide cs 33.1* and Tb PYK inh 5.6%.
CCCOc1ccc(/C=C/C(=O)N2CCOCC2)cc1 was read as Shiga inhibitor 61.2*, LmPK inhibitor -2.1%, Giardia FBPA inh 8.9%, Cycloheximide cs 56.3*, RE007 growth inh -1.1% and Tb PYK inh 2.4%.
COc1cccc(NC(=S)NCc2ccccc2)c1 was read as Shiga inhibitor 33.0*, LmPK inhibitor -3.6%, Giardia FBPA inh -5.3%, Cycloheximide cs 21.7*, RE007 growth inh -12.5% and Tb PYK inh -2.6%.
Clc1ccccc1-c1nnc(-c2cccs2)o1 was read as Shiga inhibitor 89.2*, LmPK inhibitor 3.5%, Giardia FBPA inh 5.6%, Cycloheximide cs 40.7*, RE007 growth inh inconclusive and Tb PYK inh -1.3%.
For CC(C(=O)Nc1ccc2c(c1)OCO2)N1CCN(C)CC1 (centres undefined) the results were Shiga inhibitor -14.9, LmPK inhibitor -12.3%, Giardia FBPA inh inconclusive, Cycloheximide cs 0.4, RE007 growth inh 23.6% and Tb PYK inh 6.6%.
O=C(Nc1ccc2c(c1)OCO2)C(=O)c1c[nH]c2ccccc12 was read as Shiga inhibitor 72.1*, LmPK inhibitor -10.5%, Cycloheximide cs 27.6*, RE007 growth inh -2.2% and Tb PYK inh -8.9%.
COc1ccc(OC)c(CNS(=O)(=O)c2c(C(=O)N3CCCCCC3)c(C)n(C)c2C)c1 was read as Tb PYK inh 0.0%.
`CC(CN(C)Cc1ccccc1)OC(=O)c1ccc2c(c1)OCCO2` (centres undefined) gave Shiga inhibitor 15.4, LmPK inhibitor -0.7%, Giardia FBPA inh -7.9%, Cycloheximide cs 31.5*, RE007 growth inh 7.8% and Tb PYK inh -4.6%.
For N#Cc1ccc2c(c1)C[C@]1(c3ccsc3)Oc3c(c(=O)oc4ccccc34)C2O1 the results were Shiga inhibitor active, LmPK inhibitor -3.0%[11.5 µM], Giardia FBPA inh -1.3%[12.9 µM] and Cycloheximide cs 24.0*.
Screening CC(C)OCCCNC(=O)c1ccc(Br)cc1 returned Shiga inhibitor 83.3, LmPK inhibitor -6.4%, Giardia FBPA inh 3.9%, Cycloheximide cs 44.5* and RE007 growth inh 4.0%[3.69 µM].
For COc1ccc(NC(=O)C2(c3cccs3)CCOCC2)cc1Cl the results were Tb PYK inh 6.3%.
CCOC(=O)c1c(NC(=O)C(C)Sc2cn(CCNC(=O)c3ccc(OC)c(OC)c3)c3ccccc23)sc2c1CCC2 (centres undefined) was read as Tb PYK inh -12.9%.
CC(C)N(CCn1c(SCC(=O)Nc2cccnc2Cl)nc2ccccc2c1=O)C(C)C was read as RE007 growth inh -5.3% and Tb PYK inh -1.3%.
`COC(=O)c1cccc(NC(=O)c2cccc(OC)c2)c1` gave Shiga inhibitor 104.2*, LmPK inhibitor inconclusive, Giardia FBPA inh 1.1%, Cycloheximide cs 53.4*, RE007 growth inh -24.6% and Tb PYK inh -15.3%.
Screening O=[N+]([O-])c1ccccc1/C=N/n1c(C2CCCCC2)n[nH]c1=S returned Shiga inhibitor 86.9, LmPK inhibitor -19.1%, Giardia FBPA inh -1.7%, Cycloheximide cs 34.4*, RE007 growth inh 27.2% and Tb PYK inh inconclusive.
N#Cc1ccc2c(c1)C[C@]1(c3ccsc3)Oc3c(c(=O)oc4ccc(F)cc34)C2O1 was read as Shiga inhibitor inactive, LmPK inhibitor -0.4%[11.5 µM], Giardia FBPA inh -23.4%[12.9 µM] and Cycloheximide cs -4.2.
Screening O=C1/C(=C/c2cccs2)COc2ccccc21 returned Shiga inhibitor 92.5*, LmPK inhibitor 14.1µM*, Giardia FBPA inh 7.6%, Cycloheximide cs 34.3*, RE007 growth inh inconclusive and Tb PYK inh -28.1%.
